# In ChEMBL document CHEMBL1157539, “Thousands of chemical starting points for antimalarial lead identification” (Nature, 2010):
# Experiments:
# Assay type in all cases: functional
# Plasmodium falciparum [1] = experiment: GSK_TCMDC: Inhibition of Plasmodium falciparum 3D7 in whole red blood cells, using parasite LDH activity as an index of growth. Test compounds present at 2uM
# Plasmodium falciparum [2] = experiment: GSK_TCMDC: Inhibition of Plasmodium falciparum Dd2 in whole red blood cells, using parasite LDH activity as an index of growth. Test compounds present at 2uM
# HepG2 = experiment: GSK_TCMDC: Percent inhibition of human HepG2 cell line. Test compounds present at 10uM.
Compound,Inhibition (Plasmodium falciparum [1]) [%],Inhibition (Plasmodium falciparum [2]) [%],Inhibition (HepG2) [%]
Cc1cc2c(NC(=O)NC3CCN(CCc4cccc(Cl)c4)CC3)cccc2cn1.Cl,100,27,12
COc1ccc2ncc(F)c(CCN3CC(O)C(CNCc4ccc(F)cc4)C3)c2n1.Cl (stereo not given),93,21,38
CC(C)(C)c1ccc(C(=O)Nc2cccc(Nc3c(C(=O)NCc4cccc(C(F)(F)F)c4)cnc4c(O)cccc34)c2)cc1.O=C(O)C(F)(F)F,83,79,40
C=CCc1cc(C2CCN(CCCCNC(=O)c3ccc(-c4ccc(C#N)cc4)cc3)CC2)c(OCC(N)=O)c2c1CCCC2,100,92,43
CC(=O)c1ccc(NC(=O)NNC(=O)c2ccc(CCN3CCC(c4nc(COCC(F)(F)F)c(-c5ccc(F)cc5)o4)CC3)cc2)cc1,96,27,17
FC(F)(F)c1cccc(Nc2nc(-c3ccccc3)nc3ncccc23)c1,97,97,17
Cl.c1ccc(Oc2ccc(Nc3ccnc(Nc4ccc(OCCN5CCCCC5)cc4)n3)cc2)cc1,97,66,23
COc1ccc2nc(Nc3nc(-c4ccccn4)cs3)sc2c1,93,94,40
CC(c1cccc(Nc2nccc(-c3c(-c4cccc(NC(=O)c5c(F)cccc5F)c4)nn4ncccc34)n2)c1)S(C)(=O)=O (stereo not given),98,98,79
COc1cccc(-c2cc(-c3ccc(NC(=O)c4ccccc4)cc3)c3c(N)ncnc3n2)c1,99,98,0
Cc1cc2ncn(-c3ccnc(N4CCN(CCCN5CCCC5)CC4)n3)c2cc1C.O=C(O)C(F)(F)F,100,49,24
COc1ccc2nccc([C@@H](O)CN3CCC(NC(=O)Cc4cccc5c(Br)cccc45)CC3)c2c1,99,34,15
CCN(CCCN1CCCCC1)c1cc(C)nc(Nc2ccc(C)cc2Br)n1.O=C(O)C(F)(F)F,95,27,49
COc1ccccc1CN1CCC(NC(=O)c2ccc(-c3cccc(C(F)(F)F)c3)s2)CC1.O=C(O)C(F)(F)F,85,12,83
O=C(NCCCCCCNCc1ccc(-c2ccccc2)cc1)Nc1ccc(Cl)c(Cl)c1,90,2,14
CSc1cccc(NC(=O)c2cc3ccccc3oc2=O)c1,92,75,0
Cc1ccc(NC(=O)c2cccc(CN3CCCN(Cc4cccc(O)c4)CC3)c2)cc1C.O=C(O)C(F)(F)F,95,31,19
C[C@@H](NC(=O)NC(CCN1CCC2(CC1)CN(S(C)(=O)=O)c1ccccc12)c1ccc(Cl)c(Cl)c1)c1ccccc1 (stereo not given in full),92,88,15

Compound,Inhibition (Plasmodium falciparum [1]) [%],Inhibition (Plasmodium falciparum [2]) [%],Inhibition (HepG2) [%]
COc1cccc2cc(C(=O)N[C@@H](CC(C)C)C(=O)N[C@H](/C=N/N3C(=O)CN(Cc4ccccc4)C3=O)CCc3ccccc3)oc12,85,52,14
CCCCN(CCCC)/C(=N/c1cccc(Cl)c1Cl)Nc1ccc(C#N)cc1O,89,69,4
CC(=O)O.CC(C)c1ccc(C2CCN(CCCCNC(=O)c3ccc(NC(=O)c4ccc(C(F)(F)F)cc4)cc3)CC2)c(O)c1,99,100,47
Cc1cccc(Nc2nc(C)cc(N3CCCN(CC4CCCCC4)CC3)n2)c1,83,21,20
CN(C)S(=O)(=O)c1ccc(N2C(=O)C3C(C2=O)C2(c4ccccc4)C(=O)C3(c3ccccc3)C(c3ccccc3)=C2c2ccccc2)cc1 (stereo not given),92,63,0
O=C(C=Cc1ccc(Cl)c(Cl)c1)NCCCCCN1CCCC(CCCNC(=O)/C=C/c2ccccc2)C1 (stereo not given),98,12,92
Cc1ccc(CNC(=O)[C@H](CCCN)Nc2cc(C)nc(NCC3CCCCC3)n2)cc1.O=C(O)C(F)(F)F,90,0,1
CCCOc1ccc(NC(=O)c2cccs2)cc1Cl,88,86,1
CCC(C)NCC(O)(c1ccc(Cl)cc1)c1ccc(Cl)cc1 (stereo not given),95,76,5
CC[C@H](C)CNC(=O)c1cncc(-c2cccc(CNCCCc3ccccc3)c2)c1.O=C(O)C(F)(F)F,95,0,9
O=C1OC(c2ccccc2)(c2ccccc2)CN1C1CCN(Cc2ccc(O)c(Cl)c2)C1 (stereo not given),100,93,10
Cc1nnc2c(NC(=O)/C=C/c3ccc(OC(F)(F)F)cc3)cc3cc(Cl)ccc3n12,94,99,19
COc1ccc(-c2nc(NC(=O)Cc3cccc(OC)c3)sc2C)cc1,100,77,1
CCOc1ccc2c(=NN=Cc3cc(OC)c(OC)c(OC)c3)cc(C)[nH]c2c1,100,99,18
CCOc1ccc(-c2nonc2NC(=O)c2cccc(Cl)c2)cc1OCC,100,99,0
Cc1cccc2nc(-c3cccc(-c4cccc(C(=O)NCCN5CCCC5)c4)c3)[nH]c12,100,75,21
Cc1[nH]c2ccccc2c1C(=O)C(C)Sc1nnc(-c2ccccc2F)o1 (stereo not given),99,99,24
